About 83,000 compounds went through this panel and 20% of them were active in at least one assay; those are over-represented in the sample as a whole.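 Assay: single dose, 48 h. Readout: percent growth (0 = no net growth; negative = cell death). Active: <10.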 Active and inactive are the calls of the source.
Columns and labels:
Assay in all cases: NCI-60 one-dose screen, 48 h (100 = growth as untreated, 0 = no growth, -100 = all killed)
Conditions in all cases: 10 µM unless noted
[1] = system: NCI-H23 lung
[2] = system: NCI-H226 lung
[3] = system: NCI-H322M lung
[4] = system: HOP-62 NSCLC
[5] = system: NCI-H460 lung
[6] = system: NCI-H522 lung
[7] = system: A549/ATCC NSCLC
[8] = system: 786-0 renal
[9] = system: COLO 205 colon
[10] = system: DU-145 prostate
[11] = system: K-562 leukemia
[12] = system: MDA-MB-231 breast
[13] = system: SF-268 CNS
[14] = system: SF-295 CNS
[15] = system: SF-539 CNS
[16] = system: UACC-257 melanoma
[17] = system: M14 melanoma
[18] = system: HCT-15 colon
[19] = system: MALME-3M melanoma
[20] = system: RXF 393 renal

Measured: growth

COc1cc(C2=NN(C(C)=O)C(c3ccc(OC(C)=O)cc3OC(C)=O)O2)c(OC(C)=O)c2ccccc12 (stereo not drawn)
active: [5] 9.82% | [6] -7.78% | [7] 8% | [11] 6.47% | [15] 7.95% | [16] -8.85% | [17] 5.99%
inactive: [1] 38% | [2] 27% | [3] 19.6% | [4] 24.3% | [8] 11.2% | [9] 10.4% | [10] 26.8% | [12] 34.2% | [13] 19.7% | [14] 22.2% | [18] 32.8%

CCOC(=O)C(Cc1ccccc1)(C(=O)OCC)C(Br)C(=O)c1ccccc1 (stereo not drawn)
inactive: [1] 84.4% | [2] 88% | [3] 83.9% | [4] 95.6% | [5] 93% | [6] 22.5% | [7] 80.2% | [8] 50% | [9] 63% | [10] 93% | [19] 54.2% | [12] 64.2% | [20] 75.5% | [13] 88% | [14] 94.5% | [15] 105% | [16] 70.9% | [17] 84.1% | [18] 41.9%

COc1ccc(-c2csc(NC(=O)c3cc(O)c(O)c(O)c3)n2)cc1
active: [6] -22.9%
inactive: [1] 78.5% | [2] 82.3% | [3] 76.9% | [4] 64.8% | [5] 53.7% | [7] 58.6% | [8] 64.4% | [9] 91.4% | [10] 65.2% | [11] 44.8% | [12] 56% | [13] 54.5% | [14] 73.4% | [15] 62.7% | [16] 87.3% | [17] 63.2% | [18] 30.4%

O=C(/C=C/c1ccc(Cl)cc1)c1ccccc1
inactive: [1] 109% | [2] 91% | [3] 92.2% | [4] 115% | [5] 107% | [6] 81.1% | [7] 88.9% | [8] 93.7% | [9] 120% | [10] 106% | [11] 66.6% | [12] 119% | [13] 102% | [14] 94.3% | [15] 103% | [16] 102% | [17] 100% | [18] 75.4%

O=C1C[C@@H]2/C(=C(O)\C=C\c3ccccc3)C(=O)C=C[C@@H]2O1
inactive: [1] 77% | [2] 39.9% | [3] 26.1% | [5] 12.1% | [7] 36.7% | [11] 14.3% | [13] 11.6% | [14] 71.2%
active: [4] 2.64% | [6] -66.3% | [8] -46.7% | [10] -16.8% | [19] -35.1% | [12] -45.7% | [20] -92.9% | [15] -43.3% | [16] -43.4% | [17] -65.9% | [18] -7.83%

O=C(Nc1ncc([N+](=O)[O-])s1)c1cccc([N+](=O)[O-])c1
active: [1] 9.05% | [6] 8.27%
inactive: [2] 29.3% | [3] 35.9% | [4] 25.3% | [5] 43.4% | [7] 81.8% | [8] 18% | [10] 84.6% | [11] 23.3% | [19] 40.3% | [12] 62.3% | [20] 25.1% | [13] 64.2% | [14] 23.3% | [15] 28.4% | [16] 58.6% | [17] 44% | [18] 47.8%

CCOC(=O)C1C(=O)OC2CCCCC21 (stereo not drawn)
inactive: [1] 101% | [2] 113% | [3] 113% | [4] 127% | [5] 110% | [6] 108% | [7] 102% | [8] 100% | [9] 120% | [11] 102% | [19] 120% | [12] 101% | [20] 119% | [13] 111% | [14] 114% | [15] 105% | [16] 102% | [17] 98.3% | [18] 101%

S=C(Nc1ccc(C2=NCCN2)cc1)Nc1ccc(C2=NCCN2)cc1
inactive: [1] 82.7% | [2] 86.8% | [3] 117% | [4] 99.6% | [5] 106% | [6] 97.2% | [7] 99.9% | [8] 98.2% | [10] 107% | [11] 91.4% | [19] 111% | [12] 113% | [20] 101% | [13] 120% | [14] 96.7% | [15] 93.4% | [16] 93.8% | [17] 94.5% | [18] 101%

O=C(CN1CCCCC1)Sc1nnc2sc3ccccc3n12
inactive: [1] 93.1% | [2] 84.9% | [3] 111% | [4] 89.9% | [5] 103% | [6] 99.5% | [7] 109% | [8] 106% | [10] 112% | [11] 99.6% | [19] 97.5% | [12] 97.4% | [20] 108% | [13] 102% | [14] 110% | [15] 101% | [16] 102% | [17] 98% | [18] 112%

Cc1nn(-c2ccccc2)c2nc(Cl)c(/C=C/C(=O)c3ccccc3)c(-c3ccccc3)c12
inactive: [1] 102% | [2] 89.7% | [3] 105% | [4] 114% | [5] 106% | [6] 89.9% | [7] 110% | [8] 106% | [9] 121% | [10] 115% | [19] 101% | [12] 111% | [20] 103% | [13] 106% | [14] 105% | [16] 114% | [17] 90.1% | [18] 101%

O=Nc1ccc(O)c(=O)cc1
active: [6] -74.1% | [9] -21.6% | [11] 9.11% | [19] -4.09% | [20] -42.1%
inactive: [1] 70.6% | [2] 38.4% | [3] 88.3% | [4] 88.1% | [5] 114% | [7] 110% | [8] 15.9% | [12] 41.6% | [14] 125% | [15] 47.8% | [16] 37.4% | [17] 30.4% | [18] 10.2%

COC(=O)[C@]1(CCSC)N[C@H](c2cn(-c3ccccc3)nc2C)[C@@H]2C(=O)N(c3ccccc3)C(=O)[C@@H]21
inactive: [1] 94.9% | [2] 99.7% | [3] 115% | [4] 107% | [5] 106% | [6] 97.4% | [7] 103% | [8] 104% | [9] 112% | [10] 119% | [19] 105% | [12] 109% | [20] 109% | [13] 114% | [14] 106% | [16] 113% | [17] 95.9% | [18] 112%

Cc1nn(-c2ccc(Cl)cc2)c2nc3c(nc12)C(=O)C(=O)c1ccccc1-3
inactive: [1] 75.5% | [2] 65.2% | [3] 65.1% | [4] 72.1% | [6] 79.7% | [7] 18.2% | [8] 89.5% | [9] 54.3% | [19] 36.8% | [12] 40.4% | [20] 89.6% | [13] 89.3% | [14] 12.1% | [16] 69.2% | [17] 75.5% | [18] 73.9%
active: [5] 5.27% | [10] -22%

COc1cc(C2CC(=O)Nc3c2cc(Br)c2ccccc32)cc(Br)c1OC (stereo not drawn)
active: [7] 3.52% | [8] 0.846% | [14] -31.3%
inactive: [1] 58.8% | [2] 27.1% | [3] 40.7% | [4] 24% | [5] 10.9% | [6] 21.3% | [10] 64.7% | [11] 20.2% | [19] 39.9% | [12] 28% | [20] 35.8% | [13] 55.4% | [15] 74.4% | [16] 73.4% | [17] 48.2% | [18] 39.6%

NC(=O)SCC(=O)Nc1ccccc1-c1ccccc1
inactive: [1] 97.2% | [2] 117% | [3] 106% | [4] 116% | [5] 116% | [6] 50.1% | [7] 91.7% | [8] 95.5% | [9] 95.3% | [11] 103% | [19] 158% | [12] 99.7% | [20] 138% | [14] 109% | [15] 89.5% | [16] 85.7% | [17] 97.7% | [18] 107%

OC(CCC(O)(c1ccccc1)c1ccccc1)(c1ccccc1)c1ccccc1
inactive: [1] 80% | [2] 86.6% | [3] 102% | [4] 114% | [5] 19.9% | [6] 89.8% | [7] 68.7% | [8] 105% | [9] 103% | [19] 100% | [12] 81.5% | [20] 80% | [14] 65.1% | [15] 115% | [16] 82.8% | [17] 96.1% | [18] 100%
active: [11] 5.52%

OCCOc1c(Cl)cc(Cl)cc1Cl
inactive: [1] 101% | [2] 111% | [3] 114% | [4] 108% | [5] 108% | [6] 108% | [7] 93.9% | [8] 104% | [9] 114% | [10] 115% | [19] 101% | [12] 87.3% | [13] 103% | [14] 100% | [15] 102% | [16] 90.3% | [17] 107% | [18] 104%

Source: PubChem BioAssay (NCI)
